Unmarked numbers belong to inactive results. Calls of active or inactive are those of the source. The rule behind the calls is not given here. A value given as a limit tells only on which side of the number the result lay.

The assay is described as follows: Bcl-B/Bim-BH3 peptide binding displacement, dose response, counter-screen for TR3-derived Bcl-B inhibitor project, biochemical, fluorescence polarization (AID 1244). The settings on record: Bcl-B/FITC-Bim-BH3 peptide binding. A general note: The purpose of a counterscreen is to sort out artefacts and off-target activity.

With `Cc1cc(C)nc(/N=C(/N)Nc2cccc(N)c2)n1`, the EC50 is greater than 25 µM.

On to `Cc1ccc(C)n1-c1ccc(Br)cc1C(=O)O`, for which the EC50 is 0.48 µM (active).

One may read the EC50 as the concentration that produces a half-maximal response.

Values taken from PubChem BioAssay AID1244 (Sanford-Burnham Center for Chemical Genomics, 2008).
